Data from PubChem BioAssay.
The source made the active and inactive calls.

Columns and labels:
[1] = system: Plasmodium falciparum Sir2 (PF13_0152, Sir2A); experiment: pfSir2 binders on small-molecule microarrays, primary screen, biochemical, small-molecule microarray, 635 nm fluorescence (AID 1098); settings: small-molecule microarray binding, fluorescence 635 nm; higher = more signal;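 further: score merges spot fluorescence intensity with its signal-to-noise ratio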
[2] = small-molecule microarray binders of probe aDKK1, primary screen, biochemical, biotinylated probe, 635/667 nm fluorescence (AID 1099); settings: higher = more signal;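 further: score merges 667nm spot fluorescence with signal to noise across triplicate slides; reference of the scale not given here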
[3] = small-molecule microarray binders of probe aCHRDL2, primary screen, biochemical, biotinylated probe, 635/667 nm fluorescence (AID 1100); settings: higher = more signal
[4] = splicing luciferase reporter signal modulators, primary screen, spliceosome inhibition project, cell-based, HEK293, splice +/- reporter (AID 1101); settings: luminescence, 24 h, higher = more signal, called active from +8 up or from −8 down;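 further: HEK293 cells carrying a splicing-competent luciferase reporter gene; test concentration not given here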
[5] = molecular target: Fibroblast growth factor 10 (Homo sapiens) (UniProt O15520); experiment: FGF10 binders on small-molecule microarrays, primary screen, biochemical, small-molecule microarray, 635 nm fluorescence (AID 1102); settings: FGF10 binding, fluorescence 635 nm, higher = more signal
Fibroblast growth factor 10 (Homo sapiens), sequence (O15520 whole entry, looked up): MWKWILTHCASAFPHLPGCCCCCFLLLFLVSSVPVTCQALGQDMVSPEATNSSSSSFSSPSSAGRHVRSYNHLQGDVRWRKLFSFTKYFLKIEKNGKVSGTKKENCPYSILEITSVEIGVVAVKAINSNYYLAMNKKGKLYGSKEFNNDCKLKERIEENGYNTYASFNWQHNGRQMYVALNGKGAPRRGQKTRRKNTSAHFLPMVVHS

[6] = system: glycogen synthase kinase-3 (GSK3A per assay name; protocol says GSK3B); experiment: GSK3 binders on small-molecule microarrays, primary screen, biochemical, small-molecule microarray, 635 nm fluorescence, GSK3A (AID 1103); settings: small-molecule microarray binding, fluorescence 635 nm; higher = more signal; further: the record names both GSK3A and GSK3B
[7] = molecular target: Epidermal growth factor receptor (Homo sapiens) (UniProt P00533); experiment: EGFR binders on small-molecule microarrays, primary screen, biochemical, small-molecule microarray, 635 nm fluorescence (AID 1104); settings: EGFR binding, higher = more signal;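 further: score merges 667 nm emission intensity with spot signal to noise over triplicate slides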
Epidermal growth factor receptor (Homo sapiens), sequence (P00533 whole entry, looked up): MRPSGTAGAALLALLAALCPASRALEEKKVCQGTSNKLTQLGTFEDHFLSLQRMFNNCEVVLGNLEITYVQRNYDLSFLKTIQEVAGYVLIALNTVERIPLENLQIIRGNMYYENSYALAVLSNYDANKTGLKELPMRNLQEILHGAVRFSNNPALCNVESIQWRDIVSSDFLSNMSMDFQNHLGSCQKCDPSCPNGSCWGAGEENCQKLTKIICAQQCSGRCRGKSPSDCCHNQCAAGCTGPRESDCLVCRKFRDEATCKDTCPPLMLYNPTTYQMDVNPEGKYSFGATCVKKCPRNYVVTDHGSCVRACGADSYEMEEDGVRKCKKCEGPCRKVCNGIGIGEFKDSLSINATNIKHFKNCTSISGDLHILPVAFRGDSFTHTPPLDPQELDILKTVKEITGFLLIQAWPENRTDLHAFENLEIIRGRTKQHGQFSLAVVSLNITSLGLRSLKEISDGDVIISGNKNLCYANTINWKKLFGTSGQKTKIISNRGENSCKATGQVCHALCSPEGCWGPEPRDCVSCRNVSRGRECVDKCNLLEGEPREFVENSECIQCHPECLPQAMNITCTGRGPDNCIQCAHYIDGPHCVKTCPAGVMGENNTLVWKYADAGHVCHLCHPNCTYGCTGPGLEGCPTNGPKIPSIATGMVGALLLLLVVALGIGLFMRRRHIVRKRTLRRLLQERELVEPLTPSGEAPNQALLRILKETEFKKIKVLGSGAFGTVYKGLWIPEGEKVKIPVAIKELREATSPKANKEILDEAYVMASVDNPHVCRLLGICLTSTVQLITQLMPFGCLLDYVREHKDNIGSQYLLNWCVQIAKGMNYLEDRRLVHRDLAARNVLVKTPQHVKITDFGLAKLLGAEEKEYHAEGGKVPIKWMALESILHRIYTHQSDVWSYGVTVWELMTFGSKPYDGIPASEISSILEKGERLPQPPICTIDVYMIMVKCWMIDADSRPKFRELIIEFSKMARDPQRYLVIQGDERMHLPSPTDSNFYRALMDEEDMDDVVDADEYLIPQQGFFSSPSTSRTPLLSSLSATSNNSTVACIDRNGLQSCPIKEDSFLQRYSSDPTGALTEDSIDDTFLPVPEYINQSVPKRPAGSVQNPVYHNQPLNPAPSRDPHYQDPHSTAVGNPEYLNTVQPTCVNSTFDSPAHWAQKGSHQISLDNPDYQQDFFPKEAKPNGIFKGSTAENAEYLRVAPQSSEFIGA

[8] = molecular target: Follistatin-related protein 3 (Homo sapiens) (UniProt O95633); experiment: FSTL3 binders on small-molecule microarrays, primary screen, biochemical, small-molecule microarray, 635 nm fluorescence (AID 1105); settings: FSTL3 binding, higher = more signal;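 further: score merges emission near 667 nm and signal to noise per printed spot across three slides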
Follistatin-related protein 3 (Homo sapiens), sequence (O95633 whole entry, looked up): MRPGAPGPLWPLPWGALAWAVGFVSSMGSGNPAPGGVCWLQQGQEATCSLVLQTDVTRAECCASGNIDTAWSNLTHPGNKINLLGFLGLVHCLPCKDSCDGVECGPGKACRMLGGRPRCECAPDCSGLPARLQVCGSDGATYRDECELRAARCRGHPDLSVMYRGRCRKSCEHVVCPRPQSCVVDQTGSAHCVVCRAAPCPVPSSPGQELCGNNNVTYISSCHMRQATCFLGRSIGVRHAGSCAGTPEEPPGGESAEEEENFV

[9] = molecular target: Dickkopf-related protein 1 (Homo sapiens) (UniProt O94907); experiment: DKK1 binders on small-molecule microarrays, primary screen, biochemical, small-molecule microarray, 635 nm fluorescence scan (AID 1106); settings: DKK1 binding, higher = more signal;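 further: score merges emission near 667 nm with signal to noise over three replicate slides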
Dickkopf-related protein 1 (Homo sapiens), sequence (O94907 whole entry, looked up): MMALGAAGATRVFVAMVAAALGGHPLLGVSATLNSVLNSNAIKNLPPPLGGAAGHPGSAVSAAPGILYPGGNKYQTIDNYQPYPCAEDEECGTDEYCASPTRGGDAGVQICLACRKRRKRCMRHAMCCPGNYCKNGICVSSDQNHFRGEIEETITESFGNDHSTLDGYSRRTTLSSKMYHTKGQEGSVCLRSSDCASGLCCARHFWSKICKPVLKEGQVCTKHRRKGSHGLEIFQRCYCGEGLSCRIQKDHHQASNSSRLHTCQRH

[10] = system: Inhibin beta A chain (activin A); experiment: INHBA (activin A) binders on microarrays, primary screen, biochemical, small-molecule microarray, 635 nm fluorescence scan (AID 1107); settings: small-molecule microarray binding, higher = more signal;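 further: mouse activin A protein probed at 4.33 µg/mL on printed slides; score merges bound-protein fluorescence near 667 nm with spot signal-to-noise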

SMILES | composite z-score [1] | composite z-score [2] | composite z-score [3] | z-score [4] | composite z-score [5] | composite z-score [6] | composite z-score [7] | composite z-score [8] | composite z-score [9] | composite z-score [10]
[N-]=[N+]=NCc1ccccc1[C@@H]1OC(c2ccc(OCCCO)cc2)=N[C@]1(Cc1ccccc1N=[N+]=[N-])C(N)=O | 1.48 | 0.367 | 1.16 | 0.352 (inactive) | 1.38 | 1.27 | -0.0099 | 0.995 | 0.259 | 1.06
COCCOC(=O)N1C(=O)[C@@]2(c3cc(C#Cc4ccc(OC)cc4)ccc31)[C@H](c1ccc(OCCO)cc1)N1[C@H](c3ccccc3)[C@H](c3ccccc3)OC(=O)[C@H]1[C@@H]2C(=O)N1CCc2cc(OC)c(OC)cc2C1 | 1.41 | -0.126 | -0.227 | -0.355 (inactive) | 0.812 | 1.12 | 0.463 | 1.3 | 0.435 | 0.273
C=CCC(OC(C)=O)[C@@H]1[C@@H](N(Cc2ccc(-c3cccc(C(F)(F)F)c3)o2)C(=O)Cc2ccc(OC)cc2)c2cc(OCCCO)ccc2N1C(=O)Cc1ccc(OC)cc1 (stereo not given in full) | 0.294 | -0.22 | 0.373 | -1.94 (inactive) | -0.593 | -1.7 | -0.719 | -0.391 | -0.227 | 0.925
O=[N+]([O-])c1ccc(C[n+]2ccc(CCCO)cc2)o1 | 0.513 | 0.762 | 0.805 | 0.115 (inactive) | 1.54 | 0.634 | 0.396 | 1.13 | 1.08 | 0.918
C=CC[C@]1(C(=O)NCCN2CCOCC2)N=C(c2ccc(OCCCO)cc2)O[C@H]1c1ccccc1N=[N+]=[N-] | 0.529 | 1.22 | 1.31 | -0.448 (inactive) | 1.08 | 0.287 | 0.327 | 1.05 | 0.283 | 1.6
C=CCN1C(=O)[C@@]2(O[C@@H](CCO)[C@H]([Si](C)(C)c3ccc(OC)cc3)[C@H]2C)c2cc(NC(C)=O)ccc21 | 0.463 | -0.155 | -0.255 | -1.17 (inactive) | 1.08 | 1.16 | 0.363 | 1.44 | 1.29 | 0.314
COC(=O)[C@@]1(Cc2ccccc2)[C@H]2c3cc(C(=O)N(C)C)n(Cc4cc(F)c(F)c(F)c4)c3C[C@H]2CN1C(=O)c1ccccc1 | 1.47 | 0.375 | 1.22 | -3.26 (inactive) | 0.86 | -0.629 | 0.0296 | 0.521 | -0.818 | 0.748
CCCNC(=O)[C@@]1(C)c2ccccc2C(=O)N(Cc2cc(C(F)(F)F)cc(C(F)(F)F)c2)[C@H]1c1ccc(CO)cc1 | 0.0609 | 0.21 | 0.608 | -0.542 (inactive) | -0.0617 | -0.196 | -0.708 | -0.808 | -0.408 | -0.605
O=C(N1CCCCC1)[C@]1(CCS(=O)(=O)c2ccccc2)N=C(c2ccc(OCCCO)cc2)O[C@@H]1c1ccccc1 | 1.26 | 1.02 | 1.08 | 0.25 (inactive) | 0.997 | 1.31 | -0.0354 | 0.536 | -0.142 | 1.29
COc1cc2c(cc1O)C(c1ccc(CN3CCCC3)cc1)N(Cc1sc3ccccc3c1Cl)CC2 (stereo not given) | 1.41 | 0.0829 | 0.234 | -0.478 (inactive) | 0.514 | -0.111 | 0.521 | 0.988 | 1.12 | 1.35
Cc1ccc(N2C(=O)c3ccccc3[C@@H](C(=O)NCC(C)C)[C@@H]2c2ccc(CO)cc2)nc1 | 1.48 | -0.244 | 0.544 | 0.337 (inactive) | -0.617 | -0.813 | -1.26 | -1.19 | -0.52 | 0.244
COCCOC(=O)N1C(=O)[C@@]2(c3cc(C#Cc4ccc(OC)cc4)ccc31)[C@H](c1ccc(O)cc1)N1[C@H](c3ccccc3)[C@H](c3ccccc3)OC(=O)[C@H]1[C@@H]2C(=O)N1CCN(c2ncccn2)CC1 | 0.408 | -0.544 | 0.245 | 0.477 (inactive) | 0.735 | -0.0597 | 0.375 | 0.85 | 0.355 | 0.349
CCN(CC)c1ccc(N2CC=CC34O[C@@H]5C=CCOC(=O)[C@@H]5[C@H]3C(=O)N(CCCCCO)[C@@H]4C2=O)cc1 (stereo not given in full) | 1.85 | -0.0647 | 0.682 | 0.223 (inactive) | 0.126 | -0.453 | -1.53 | -1.22 | -0.413 | 1.1
